In the supplement of paper PMC6555819:

test system: THRa homodimer (NR concentration 90 nM); assay: PBM binding z-score (relative to random genomic background probes); higher = stronger binding; sequences stand for … in GC…GCGATTGACAGCGTAGAATGAAGG
Procedure, shortened: (§1)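 Binding z-scores take random background probes as their reference. They come from custom Agilent 4×180K protein-binding microarrays incubated 1 h with ligand-free nuclear receptor dimers, with antibodies against each partner (one per run) detecting binding. Scanned fluorescence was regression-normalized.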

Row | Sequence | PBM binding z-score
1 | GCTCGGAGGACAAGGTCAGAGGTTTGTCCGTAGA | 1.42
2 | GGAACGAGGGCATTCAAGTTGATAGCATGGCGAT | -0.291
3 | CGTTACGGGTCACGAGGTTATAGCACGACGAGCG | 1.09
4 | AGTCAAAGTTCACTAGGTACCGTAAGATTCAGCT | -0.132
5 | GGAACGAGGGCAATCGAGTTGATAGCATGGCGAT | -0.649
6 | GGAGCGAGGGCATTCGAGTTGATAGCATGGCGAT | -0.906
7 | CTCGAAAGGACGTGCTCAGGTGAGTATACCAAAC | 0.542
8 | TCTCGGAGCACACGAAAGGTCAGAGCTCGACATC | -0.342
9 | TTACCAAGGTGAGCTGATGTCGTTGATCCAACTC | 0.0669
10 | TTTAGTTGGTCACGGAGGTCACACACGACGGGTA | 3.15
11 | TCTAATTGGTCACGGAGGTCACACACGACGGGTA | 2.75
12 | TCGAGTAGGTTAGGGACATTCAGAATGGCGTCGA | 0.953
13 | TCTAGTTGGTCACAGGTCACACACTCGAAATGCG | 1.97
14 | TCTATTAGTTGATTAGGTCAACCGAAACAGCGGA | 2.74
15 | CGAACTAGGTCATCCAGGACAGTGGATACATTGA | 1.96
16 | TCGAGTAGGTTAAGGGCATTCAGAATGGCGTCGA | 0.794
17 | CGTCCAAGGTCAGAAAGGTCAGTGAATGCCGAGT | 2.3
18 | AGAATGAGGTTATTAAGATCAGGAAATTGCGGTC | 0.497
19 | CAAACTAGGTCATTGACAGGACAGTGAATAGTAA | 1.01
20 | TCTGCTCGGTCAACGATGGTCAGCTAATCTGCTA | -0.89

Row | Sequence | PBM binding z-score
21 | CCGACTGGTGCAAGGTTACCATAACGCACAGCCA | 0.473
22 | GCTGCTAGGTCAACTGATGGTCAGCTTAAGCTCG | 0.988
23 | CGAACGAGGGCATGTGTTGATAGCAAATGCCGAT | 0.0176
24 | CCTCGGATGACAGAAGGTCAGAGCTGTCCGCTTT | -0.359
25 | GGAACGAGCGCAAGTTGATAGCAGAGTTTGATGG | -0.971
26 | TTACCAAGTTGAGCTGAGGTCGTTGATCCAACTC | 1.77
27 | GCGACTGGGGCATCAGCAGGTTACCATGACTTAA | 0.00537
28 | CCTAGTTGGTCAAGTTCACACACGCTATAGGTAC | 1.46
29 | ATCGAAAGGTCGACGAGGCGAGTATACACCGTTT | -0.128
30 | TAACCAAGGTGAGCTGAGGTCGTTGATCCAACTC | 1.86
31 | CTACCAAGGAGAACAAGGTCGTTGATTACTATTC | 1.05
32 | CCGACTCGGGCAGAAAGGTTACCATACCATCCGG | -0.699
33 | CCTACTGGGCCAAGGGCATTGATCAGTCAAAGCA | -0.634
34 | CCGACTGGGGCACAGGTTACCATACTCAGTACGA | -0.26
35 | ACTAGCAGGCCAAGTTTGGGTCACGCAAACAAAG | 1.78
36 | CGAACTAGGTCAGTACAGGACAGTGAAGGATGAT | 0.28
37 | CCTCGGAGGACAGCAGGTCAGAGCTGTCCGCTTT | 0.123
38 | ATCTCTAGGTAAGACTCAGTACAGTGAAGAACGC | 0.766
39 | CCGACTGAGGCATAAGGTTACCATAAGCCAGCCC | 1.53

test system: VDR homodimer (NR concentration 270 nM); assay: as above
Procedure, shortened: as §1

Row | Sequence | PBM binding z-score
40 | GCTCGGAGGACAAGGTCAGAGGTTTGTCCGTAGA | 1.2
41 | GGAACGAGGGCATTCAAGTTGATAGCATGGCGAT | 2.77
42 | CGTTACGGGTCACGAGGTTATAGCACGACGAGCG | 1.96
43 | AGTCAAAGTTCACTAGGTACCGTAAGATTCAGCT | 3.97
44 | GGAACGAGGGCAATCGAGTTGATAGCATGGCGAT | 1.87
45 | GGAGCGAGGGCATTCGAGTTGATAGCATGGCGAT | 3.06
46 | CTCGAAAGGACGTGCTCAGGTGAGTATACCAAAC | -0.391
47 | TCTCGGAGCACACGAAAGGTCAGAGCTCGACATC | -0.387
48 | TTACCAAGGTGAGCTGATGTCGTTGATCCAACTC | -0.492
49 | TTTAGTTGGTCACGGAGGTCACACACGACGGGTA | 3.7
50 | TCTAATTGGTCACGGAGGTCACACACGACGGGTA | 3.23
51 | TCGAGTAGGTTAGGGACATTCAGAATGGCGTCGA | 0.358
52 | TCTAGTTGGTCACAGGTCACACACTCGAAATGCG | 1.7
53 | TCTATTAGTTGATTAGGTCAACCGAAACAGCGGA | 1.2
54 | CGAACTAGGTCATCCAGGACAGTGGATACATTGA | 2.06
55 | TCGAGTAGGTTAAGGGCATTCAGAATGGCGTCGA | 1.14
56 | CGTCCAAGGTCAGAAAGGTCAGTGAATGCCGAGT | 4.66
57 | AGAATGAGGTTATTAAGATCAGGAAATTGCGGTC | 1.18
58 | CAAACTAGGTCATTGACAGGACAGTGAATAGTAA | 1.51
59 | TCTGCTCGGTCAACGATGGTCAGCTAATCTGCTA | -0.978

Row | Sequence | PBM binding z-score
60 | CCGACTGGTGCAAGGTTACCATAACGCACAGCCA | 0.112
61 | GCTGCTAGGTCAACTGATGGTCAGCTTAAGCTCG | -0.0541
62 | CGAACGAGGGCATGTGTTGATAGCAAATGCCGAT | 1.44
63 | CCTCGGATGACAGAAGGTCAGAGCTGTCCGCTTT | 0.287
64 | GGAACGAGCGCAAGTTGATAGCAGAGTTTGATGG | -0.311
65 | TTACCAAGTTGAGCTGAGGTCGTTGATCCAACTC | 2.04
66 | GCGACTGGGGCATCAGCAGGTTACCATGACTTAA | -0.549
67 | CCTAGTTGGTCAAGTTCACACACGCTATAGGTAC | 5.29
68 | ATCGAAAGGTCGACGAGGCGAGTATACACCGTTT | 0.605
69 | TAACCAAGGTGAGCTGAGGTCGTTGATCCAACTC | 1.81
70 | CTACCAAGGAGAACAAGGTCGTTGATTACTATTC | 1.73
71 | CCGACTCGGGCAGAAAGGTTACCATACCATCCGG | -0.0904
72 | CCTACTGGGCCAAGGGCATTGATCAGTCAAAGCA | -0.245
73 | CCGACTGGGGCACAGGTTACCATACTCAGTACGA | -0.0992
74 | ACTAGCAGGCCAAGTTTGGGTCACGCAAACAAAG | 0.403
75 | CGAACTAGGTCAGTACAGGACAGTGAAGGATGAT | 0.105
76 | CCTCGGAGGACAGCAGGTCAGAGCTGTCCGCTTT | -0.273
77 | ATCTCTAGGTAAGACTCAGTACAGTGAAGAACGC | 0.66
78 | CCGACTGAGGCATAAGGTTACCATAAGCCAGCCC | 0.195
